Test results: the supplement of paper PMC6555819

How the values were obtained:
Test in all cases: PBM binding z-score (relative to random genomic background probes); higher = stronger binding; sequences stand for … in GC…GCGATTGACAGCGTAGAATGAAGG
[1] = system: FXR:RXRa (NR concentration 270 nM, RXRa partner concentration 90 nM)
How it was run: (§1)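 Ligand-free nuclear receptor dimers were bound for 1 h to custom Agilent 4×180K protein-binding microarrays. Detection used antibodies against each partner (one per run). Binding z-scores rest on regression-normalized fluorescence, with random background probes as the reference.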

[2] = system: LXRa:RXRa (NR concentration 270 nM, RXRa partner concentration 90 nM)
How it was run: as §1

[3] = system: LXRa homodimer (NR concentration 270 nM)
How it was run: as §1

[4] = system: LXRb:RXRa (NR concentration 270 nM, RXRa partner concentration 90 nM)
How it was run: as §1

[5] = system: LXRb homodimer (NR concentration 270 nM)
How it was run: as §1

[6] = system: PPARa:RXRa (NR concentration 270 nM, RXRa partner concentration 90 nM)
How it was run: as §1

[7] = system: PPARg:RXRa (NR concentration 180 nM, RXRa partner concentration 90 nM)
How it was run: as §1

[8] = system: PPARg:RXRa 270nM:90nM, anti-RXR (NR concentration 270 nM, RXRa partner concentration 90 nM)
How it was run: as §1

[9] = system: PPARg:RXRa 30nM:10nM, anti-RXR (NR concentration 30 nM, RXRa partner concentration 10 nM)
How it was run: as §1

[10] = system: PPARg:RXRa 90nM:30nM, anti-RXR (NR concentration 90 nM, RXRa partner concentration 30 nM)
How it was run: as §1

[11] = system: PPARg:RXRa DBDmut IVT, anti-RXR (DBD mutation: RXRa K156A/R161A, NR concentration 270 nM, RXRa partner concentration 90 nM)
How it was run: as §1

[12] = system: PPARg:RXRa IVT, anti-PPARg (NR concentration 270 nM, RXRa partner concentration 90 nM)
How it was run: as §1

[13] = system: PPARg DBDmut:RXRa IVT, anti-PPARg (DBD mutation: PPARg1 K132A/R137A, NR concentration 270 nM, RXRa partner concentration 90 nM)
How it was run: as §1

[14] = system: PPARg DBDmut IVT, anti-PPARg (DBD mutation: PPARg1 K132A/R137A, NR concentration 270 nM)
How it was run: as §1

[15] = system: PPARg homodimer (NR concentration 180 nM)
How it was run: as §1

[16] = system: PXR homodimer (NR concentration 270 nM)
How it was run: as §1

[17] = system: RARa homodimer (NR concentration 270 nM)
How it was run: as §1

[18] = system: RARb:RXRa (NR concentration 270 nM, RXRa partner concentration 90 nM)
How it was run: as §1

[19] = system: RARa:RXR (NR concentration 270 nM, RXRa partner concentration 90 nM)
How it was run: as §1

[20] = system: PXR:RXRa (NR concentration 270 nM, RXRa partner concentration 90 nM)
How it was run: as §1

| Sequence | PBM binding z-score [1] | PBM binding z-score [2] | PBM binding z-score [3] | PBM binding z-score [4] | PBM binding z-score [5] | PBM binding z-score [6] | PBM binding z-score [7] | PBM binding z-score [8] | PBM binding z-score [9] | PBM binding z-score [10] | PBM binding z-score [11] | PBM binding z-score [12] | PBM binding z-score [13] | PBM binding z-score [14] | PBM binding z-score [15] | PBM binding z-score [16] | PBM binding z-score [17] | PBM binding z-score [18] | PBM binding z-score [19] | PBM binding z-score [20] |
| --- | --- | --- | --- | --- | --- | --- | --- | --- | --- | --- | --- | --- | --- | --- | --- | --- | --- | --- | --- | --- |
| CGTCCAAGGTCAATGCGAGGTCAGTGAAAGCATT | 7.21 | 6.04 | 4.28 | 5.1 | 1.25 | 5.46 | 4.59 | 4.98 | 1.48 | 3.65 | 3.2 | 4.05 | 0.262 | -0.0151 | 6.13 | 4.68 | 1.33 | 5.4 | – | – |
| ATCGAAAGGTCGTGAGGTGACTATACAGAAAGGC | 5.54 | 4.2 | 0.422 | 3.45 | 0.557 | 5.49 | 4.59 | 4.64 | 1.98 | 3.39 | 0.761 | 2.62 | 1.76 | 1.47 | 1.55 | 0.227 | 1.01 | 3.99 | 4.52 | – |
| AATACAGGGTCACTGGGCCAGAGTAGGTACGAAT | 6.75 | 5.6 | 1.01 | 4.21 | 0.418 | 6.23 | 8.71 | 6.98 | 3.69 | 5.91 | 4.06 | 5.96 | 1.16 | 2.2 | 3.2 | 0.0493 | 1.05 | 4.3 | 4.88 | – |
| GATACAGGGGCAAGGCCAGAGTACGCGTATTGAT | -0.0183 | -0.167 | -0.13 | 0.382 | -0.692 | 0.546 | 0.875 | 0.31 | 0.0579 | 0.23 | 0.794 | 0.691 | -0.76 | -0.28 | 0.334 | 0.0474 | -0.216 | 1.65 | 0.0151 | – |
| CTCGAAAGGTCGGTTGAGGTCAGTATACGGATAA | 5.06 | 5.23 | 1.74 | 3.81 | 0.351 | 3.83 | 1.26 | 2.17 | 0.448 | 1.75 | -0.211 | 1.36 | 0.0267 | 0.122 | 3.1 | 2.85 | 1.04 | 4.13 | 4.9 | – |
| CTCCAAAGGTCGGTTGAGGTGAGTATACGGATAA | 2.49 | 1.93 | -0.152 | 1.71 | -0.00126 | 2.95 | 1.01 | 1.64 | 0.12 | 0.875 | 0.32 | 1.01 | 0.267 | -0.816 | 1.53 | 0.251 | -0.204 | 3.18 | 2.58 | – |
| CGAAGTAGGTCACCAGGACAGTGAAGAGGTTGGA | 3.65 | 2.69 | 0.0752 | 2.07 | -0.257 | 5.34 | 8.79 | 7.35 | 4.81 | 7.02 | 8.22 | 8.92 | – | 0.944 | 1.76 | 0.236 | 0.426 | 3.99 | 2.78 | 1.71 |
| TAGCCAAGGTCAGATCGGGCCAGTATACGCTATA | 5.26 | 3.12 | -0.0844 | 2.55 | 0.145 | 3.85 | 1.88 | 2.35 | 0.514 | 1.53 | 0.246 | 1.81 | 0.476 | -0.254 | 1.38 | -0.349 | -0.193 | 4.3 | 2.61 | – |
| ATATGTAGGTTAGGGTCATTCCGAAAGTAGGGAA | 4.95 | 3.68 | 1.27 | 4.26 | 1.53 | 5.69 | 7.77 | 6.58 | 4.22 | 6.26 | 6.18 | 6.86 | – | 1.28 | 2.67 | 1.79 | 1.82 | 3.43 | 4.8 | 4.29 |
| CGAACTAGGTCACCAGGACAGTCAAGAGGTTGGA | 4.17 | 2.7 | 0.267 | 1.86 | -0.431 | 5.16 | 8.84 | 6.8 | 4.63 | 6.37 | 8.33 | 8.73 | – | 2.35 | 2.43 | 0.0182 | 0.536 | 4.28 | 2.72 | 1.51 |
| CGAACTACGTCAAAGGACAGTGAAAGGCGACGTA | -0.5 | -0.431 | -0.3 | -0.675 | -0.597 | 0.0872 | 1.15 | 1.53 | 0.179 | 1.25 | -0.332 | -0.152 | – | -0.567 | -0.204 | -0.202 | -0.431 | 1.14 | -0.353 | -0.445 |
| CGTCCAAGGTCATACGAGGTCAGTGAAGACAGAT | 7.86 | 7.57 | 5.5 | 6.63 | 1.78 | 5.87 | 5.57 | 5.9 | 2.88 | 4.6 | 3.46 | 4.63 | 1.25 | 0.789 | 5.5 | 9.7 | 2.69 | 5.43 | 6.69 | – |
| CGTCTAAGTTCAAGGTAACGTAACAGAAAGCAGC | 4.08 | 3.47 | 1.01 | 2.01 | 0.51 | 3.18 | 1.39 | 2.11 | 0.885 | 1.69 | 0.796 | 1.09 | 0.251 | 0.258 | 1.64 | 2.9 | 0.625 | 3.79 | 2.09 | – |
| CGAACTCGGTCAAAGGACAGTGAAAGGCGACGTA | 0.719 | 0.857 | -0.21 | -0.0802 | -0.824 | 2.68 | 5.06 | 5.39 | 3.97 | 5.3 | 2.71 | 3.18 | – | -0.87 | 0.102 | -0.567 | -0.278 | 2.56 | 0.43 | -0.0185 |
| ATGTGTAGGTTACATCCGGGTCATTCAGGCTATG | 2.23 | 4.19 | 1.76 | 2.87 | 0.855 | 3.45 | 2.44 | 2.64 | 0.934 | 2.02 | 2.96 | 4.13 | 1.02 | 1.88 | 3.03 | 2.51 | 1.12 | 2.37 | 4.01 | – |
